A selection: hits, their analogues and other compounds. The true share with any hit is near 7.4%.
SMN2 splice up: qHTS Assay for Enhancers of SMN2 Splice Variant Expression. HEK293 SMN2-luciferase splicing reporter, luminescence, 30-36 h. Potency, µM (series often up to 46.1 µM), most hits filed as activators. hit rate 2.8% among 210,000; note: nearly all actives have a fitted effect of over 55% in size
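HEK293 cells carry an SMN2 minigene-luciferase reporter in which exon 7 inclusion puts luciferase in frame. Cells were seeded at 2000 cells/well, attached for 10-12 hours, then exposed to compounds for 30-36 hours at 37C before ONE-Glo luminescence.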
NPC1 prom act: qHTS Assay for NPC1 Promoter Activators; Huh7 NPC1 promoter luciferase reporter, 24 h; Potency, µM (top dose mostly 9.22 µM), actives largely listed as activators; hit rate 2.4% among 320,000; AID 485313, 2010; note: nearly all actives have a fitted effect of over 60% in size
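Stably transfected Huh7 (NPC1 promoter→luciferase), 1500 cells/well in Opti-MEM + 10% FBS, 2 h settle, then compound 24 h at 37 °C. Luminescence after 10 min with Amplite reagent.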
ELG1 genotox: qHTS screen for small molecules that induce genotoxicity in human embryonic kidney (HEK293T) cells expressing luciferase-tagged ELG1; hit rate 1.3% among 330,000; HEK293T ELG1-luciferase reporter, luminescence, 16 h; Potency, µM (top dose mostly 46 µM), usual class: activators; AID 504466, 2011; note: nearly all actives have a fitted effect of over 60% in size
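Screening used a luciferase reporter fused to human ELG1 in HEK293T cells. Luminescence was read on a CCD plate imager after 16 hr exposure and 30 min ONE-Glo incubation.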
FLuc modulator: qHTS profiling assay for firefly luciferase inhibitor/activator using purifed enzyme and Km concentrations of substrates (counterscreen for miR-21 project). Luciferin 4-monooxygenase (Photinus pyralis), P08659. purified FLuc, Km substrates, luminescence inhibition. Potency, µM (doses to about 57.5 µM), hits mostly inhibitors. hit rate 6.9% among 360,000. AID 588342, 2011; note: nearly all actives have a fitted effect of over 55% in size
Target sequence (P08659 whole entry, looked up): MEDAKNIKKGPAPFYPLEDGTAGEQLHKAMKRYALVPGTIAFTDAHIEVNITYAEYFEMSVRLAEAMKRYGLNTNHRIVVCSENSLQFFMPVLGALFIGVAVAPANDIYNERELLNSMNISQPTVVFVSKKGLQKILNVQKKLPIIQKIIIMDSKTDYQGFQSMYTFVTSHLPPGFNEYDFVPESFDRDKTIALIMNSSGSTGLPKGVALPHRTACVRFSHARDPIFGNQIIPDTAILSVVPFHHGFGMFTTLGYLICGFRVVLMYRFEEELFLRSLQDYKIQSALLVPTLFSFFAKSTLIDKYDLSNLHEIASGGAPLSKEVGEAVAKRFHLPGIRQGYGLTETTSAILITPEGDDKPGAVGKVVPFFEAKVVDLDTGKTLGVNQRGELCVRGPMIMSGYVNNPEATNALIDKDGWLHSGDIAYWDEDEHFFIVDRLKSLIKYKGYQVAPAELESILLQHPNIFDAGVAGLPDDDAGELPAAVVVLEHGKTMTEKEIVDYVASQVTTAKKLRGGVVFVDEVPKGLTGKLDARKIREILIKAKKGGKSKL
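Biochemical qHTS of compounds, final roughly 60 µM downward over six points, against 10 nM purified firefly luciferase using Km concentrations of substrates (10 uM D-luciferin, 10 uM ATP) in Tris acetate pH 7.5 buffer; luminescence output.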
Rab9 prom act: qHTS Assay for Rab9 Promoter Activators. Potency, µM (doses to about 9.22 µM), hits mostly activators. hit rate 2.8% among 320,000. Huh7 Rab9 promoter-luciferase reporter, luminescence, 24 h; note: nearly all actives have a fitted effect of over 60% in size
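Steps: seed 1500 Huh7 Rab9-luc cells per well, rest 2 h at 37 °C; add compound in DMSO; incubate 24 h; add luciferase reagent, 10 min ambient; read luminescence.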
Numbers stand for hits; – = inactive; ? = inconclusive; · = no result given; [ ] = dose if it differs, or a comment. Calls come from the whole dose curve; as a rule, active = well fitted curve in the direction sought with a large enough effect; inconclusive = small, poorly fitted or top-dose-only effect, or another doubt; inactive = no such curve, though single readings can be large; an effect the other way counts as inactive or inconclusive.

SMILES	SMN2 splice up	NPC1 prom act	ELG1 genotox	FLuc modulator	Rab9 prom act
CC1=NN(c2nc(-c3ccc(C)cc3)cs2)C(=O)C1N=Nc1cccc(C)c1 (configuration not stated)	–[1.84 µM]	–	–	?	?
COc1cc(C)ccc1OCc1cc(C(=O)N(Cc2nccn2C)C(C)C)no1	·	2.5µM	?	11µM	2.2µM
COc1ccc(N2CC3=C(C2=O)C(c2ccc(Br)cc2)NC(=O)N3C)cc1 (configuration not stated)	–	·	·	–	·
CCOc1ccc(C2C(C(=O)Nc3ccccc3)=C(C)Nc3nc(-c4ccccc4Cl)nn32)cc1OC (configuration not stated)	–	·	·	–	·
CC1Cc2cc(S(=O)(=O)CCC(=O)Nc3ccc(Cl)cc3F)ccc2N1C(=O)C1CC1 (configuration not stated)	·	·	·	–	·
O=C(NCC1CC1)Nc1ccc(Cl)cc1	·	?	?	16.9µM	?
Cc1nn(-c2ccccc2)c(Cl)c1/C=N/NC(=O)c1ccn[nH]1	·	0.22µM	8.2µM	0.76µM	1.1µM
Cc1ccc2sc(-c3ccc(N)cc3)nc2c1	0.631µM	·	·	0.169µM	·
CCc1ccc(/C=N\NC(=O)c2ccc(Br)o2)s1	11µM	3.5µM	?	11µM	2.8µM
CCOc1ccc(N=NC2C(=O)N(C(N)=S)N=C2C)cc1 (configuration not stated)	·	2.8µM	18µM	3.8µM	4µM
COc1cc(/C=N/Nc2nncn2/N=C/c2ccc(O)c(OC)c2)ccc1O	25µM	?	–	0.38µM	?
CCCCc1nc2c(c3c1C[C@H](C)OC3)CN(C(=O)c1cccnc1)CC2	–[9.22 µM]	·	·	·	·
O=C(CSc1nnc2c(n1)[nH]c1ccccc12)NCc1ccccc1F	·	–	–	–	–
CCOC(=O)c1sc(NC(=O)Nc2cccc(Cl)c2)cc1C	?	2.5µM	?	1.7µM	?
O=C(CCNS(=O)(=O)c1cccc2nonc12)Nc1ccc(F)cc1	–	·	·	–	·
Cc1ccccc1-c1noc(-c2cc(C(C)C)[nH]n2)n1	·	·	·	10.7µM	·
O=C(Nc1ccccc1)c1ccn[nH]1	13µM	3.5µM	?	11µM	2.5µM
CCN(CC)c1ccc(NC(=O)C2CCN(S(=O)(=O)c3ccc4c(c3)oc(=O)n4C)CC2)c(C)c1	–	·	·	–	·
Cc1ccc(-c2nnc(Nc3ccc(Cl)c(Cl)c3)c3ccccc23)cc1S(=O)(=O)NCCO	–	·	·	?	·
COc1ccc2c(C(=O)CCl)c[nH]c2c1	·	–	–	?	–
CCOC(=O)c1cnc2ccc(OC)cc2c1Nc1cccc(C(C)=O)c1	–	·	·	?	·
COc1ccccc1C(=O)N/C(N)=N/c1nc2ccccc2o1	–	?	–	?	?
Cc1nc2sc(C(N)=O)c(N)c2c2c1CCCC2	·	?	–	12µM	–
CCC(=O)Nc1ccc(-c2cc3ccccc3oc2=O)cc1	8.9µM	?	3.7µM	7.6µM	?
O/C(=C\c1ccc2ccccc2n1)c1ccncc1	·	2.51µM	?	2.39µM	1.41µM
SMILES	SMN2 splice up	NPC1 prom act	ELG1 genotox	FLuc modulator	Rab9 prom act
CCOC(=O)c1sc(Nc2nc3c(OC)cccc3s2)nc1C	?	?	?	6.7µM	?
Cc1ccc(C(=O)Nc2ccsc2C(=O)O)cc1	·	0.71µM	23µM	2.7µM	0.45µM
COc1ccc(C(=O)Nc2ccc(OCc3cc(=O)n4ccsc4n3)cc2)cc1OC	–	·	·	–	·
CC(=O)N1CCCc2cc(S(=O)(=O)N3CCCC(C(=O)Nc4cccc(Cl)c4C)C3)ccc21 (configuration not stated)	·	·	·	–	·
O=C(c1cnn(-c2ccccc2)c1)c1cc(Br)ccc1O	·	–	–	–	–
C(=N\Nc1nc2ccccc2[nH]1)/C1CCCCC1	–	–	?	3.38µM	–
O=C(O)c1ccc(C=NNC(=O)c2ccccc2NS(=O)(=O)c2cccs2)cc1	·	·	–	·	·
COc1cccc(/C=N/NC(=O)CNC(=O)COc2cccc(C)c2)c1O	·	–	–	–	–
CC(=O)OC[C@]12CC[C@H]3[C@@](C)(CC[C@H]4C(C)(C)CCC[C@]34C)[C@@H]1C[C@H](C1=CC(=O)O[C@@H]1OC(C)=O)O2	·	·	–	·	·
CCOC(=O)CNC(=O)CSc1ncnc2c1cnn2-c1ccc(Cl)cc1	–	–	–	–	–
COc1ccc(CCNC(=O)c2ccc(Br)cc2)cc1	·	–	–	?	–
Cc1nn(-c2ccccc2)c(Cl)c1/C=N/NC(=O)c1ccccc1F	·	?	?	8.5µM	2.2µM
CCN(CC)c1ccc(NC(=O)C2CCN(S(=O)(=O)c3cnc[nH]3)CC2)c(C)c1	–	·	·	–	·
COc1ccc(OC)c(CNC(=O)CN2N=C(c3ccc(Cl)cc3)CCC2=O)c1	·	·	·	–	·
c1ccc2c(c1)oc1c(NCC3CCCO3)ncnc12 (configuration not stated)	–	–	–	17µM	–
CCCNc1ccc(-c2nc(-c3ccccn3)no2)cc1[N+](=O)[O-]	·	·	·	–	·
Cc1ccc2oc(-c3cccc(NC(=O)c4ccc(N5CCC(C)CC5)c([N+](=O)[O-])c4)c3)nc2c1	–	·	·	–	·
CCc1ccc(NC(=O)C(=O)NCC2CCCO2)cc1 (configuration not stated)	11µM	3.5µM	–	?	1.4µM
Cc1nn(-c2ccc(N3CCCCC3)nn2)c(C)c1CCC(=O)Nc1ccc(F)cc1F	·	·	·	15µM	·
Cc1ccc(CNC(=O)Nc2ccccc2)cc1	15.8µM	?	9.2µM	12µM	2.51µM
COC(=O)c1cc(C)nc2c1c(=O)nc(SCc1cccc(C)c1)n2C1CC1	·	·	·	–	·
N#CCc1ccccc1C(=O)OCC(=O)N(Cc1ccccc1)Cc1ccccc1	·	–	–	–	–
CCc1cccc(NC(=O)Cn2c(-c3ccc(F)cc3)cc(C(C)=O)c2C)c1	·	·	·	–	·
C/C(=N\Nc1nccnc1Cl)c1ccc(F)cc1	·	?	?	24µM	?
C#CCN1C(=O)S/C(=C\c2ccc(-c3ccc(Cl)c(C(=O)O)c3)o2)C1=O	·	0.79µM	16µM	11µM	1.8µM
Cc1cccc(Nc2nnc(SCC(=O)c3ccc(O)cc3O)s2)c1	·	–	?	9.53µM	–
COc1cccc(-c2cc(C(F)(F)F)n3nc(N)nc3n2)c1	–	–	–	–	–
COc1ccc(C)cc1Nc1nc(N)c2ccccc2n1	·	–	–	?	–
O=C(NNC1=C(C(=O)C(F)(F)F)CCC1)c1ccccc1Cl	–	–	–	–	–

Compound activity deposited in PubChem by National Center for Advancing Translational Sciences (NCATS).
